Data on 5 compounds can be found in PubChem BioAssay.

A short description of experiment [1]: small molecules captured by biotinylated probe aFSTL3 – biochemical, small-molecule microarray, fluorescence 635/667, stem cell growth factor project, primary screen (AID 1064).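 Further: measures binding of the biotinylated anti-FSTL3 antibody to printed compounds.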 The note with it: higher = more signal.
Experiment [2] in a line: binders from COS7 lysate, DM2A8 probe, primary screen, torsin A project, cell lysate, small-molecule microarray, fluorescence 635/667 (AID 1065). As to conditions: higher = more signal, COS7 lysate expressing mutant human TOR1A.
The nature of experiment [3]: small molecules captured by biotinylated probe aFGF2 – biochemical, small-molecule microarray, fluorescence 635/667, stem cell growth factor project, primary screen (AID 1067).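 Further: measures binding of biotinylated aFGF2 protein to printed compounds on slides; z-score merges feature fluorescence and signal-to-noise across triplicate slides.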 As to conditions: higher = more signal.
Experiment [4] is described as follows: small molecules captured by biotinylated probe aFGF10 – biochemical, small-molecule microarray, fluorescence 635/667, stem cell growth factor project, primary screen (AID 1071).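 Further: score merges 667 nm spot intensity and signal to noise from triplicate slides.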 The note with it: higher = more signal.
Experiment [5] deals with Neurogenic locus notch homolog protein 2 (Homo sapiens) (UniProt Q04721). Description: small molecules binding Notch2 protein – biochemical, small-molecule microarray, 635 nm fluorescence, stem cell growth factors, primary screen (AID 1073). As to conditions: higher = more signal.
For experiment [6], the target named is Pro-neuregulin-1, membrane-bound isoform (Homo sapiens) (UniProt Q02297). Briefly: small molecules binding neuregulin-1 protein – biochemical, small-molecule microarray, fluorescence 635/667, psychiatric disease protein project, primary screen (AID 1075).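 Further: score combines 667 nm spot fluorescence with signal to noise.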 As to conditions: NRG1 binding, 635 nm fluorescence, higher = more signal.
Experiment [7] concerns Neuregulin-1 EGF-like domain. Description: small molecules binding NRG1 EGF domain – biochemical, small-molecule microarray, 635 nm fluorescence, primary screen (AID 1081).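 Further: binding of the protein to compounds printed on small-molecule microarray slides.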 As to conditions: higher = more signal.
Experiment [8] in a line: FRG1 expression reporter modulators in myotubes – cell-based, C2C12 myotubes, firefly/Renilla luciferase, luminescence, FRG1 inhibition for FSHD, primary screen (AID 1084). The note with it: FRG1 promoter luciferase, higher = more signal, called active from +8 up or from −8 down.
The nature of experiment [9]: small molecules captured by biotinylated probe aFST – biochemical, small-molecule microarray, fluorescence 635/667, stem cell growth factor project, primary screen (AID 1086).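 Further: score merges 667 nm fluorescence with signal-to-noise of each printed compound spot.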 The note with it: higher = more signal.
The nature of experiment [10]: binders of probe aHhip on microarray, primary screen, stem cell growth factor project, biochemical, small-molecule microarray, fluorescence 635/667 (AID 1087).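 Further: score merges spot fluorescence at 667nm with spot signal to noise ratio.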 The note with it: higher = more signal.
Experiment [11] concerns PRMT1 (protein arginine N-methyltransferase 1). Description: small molecules binding arginine methyltransferase PRMT1 – biochemical, small-molecule microarray, 635 nm fluorescence, primary screen (AID 1088).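 Further: binding of Prmt1 protein to compounds spotted on small-molecule microarray slides.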 The note with it: higher = more signal.
Experiment [12] in a line: growth effects on S. cerevisiae YJM789 – YJM789 clinical isolate, OD600, 24 h, basal, primary screen (AID 1089).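 Further: growth of clinical yeast isolate S. cerevisiae YJM 789 seeded 1000 cells per well; test concentration not given here.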 The note with it: higher = more signal, called active from +8 up or from −8 down.
Experiment [13] in a line: S. pombe growth modifiers, basal conditions – strain 972, OD600, 24 h, no modulator, primary screen (AID 1090).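 Further: basal condition with compound alone and no growth modifier present; test concentration not given here.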 The note with it: S. pombe 972 growth, higher = more signal, called active from +8 up or from −8 down.
A short description of experiment [14]: budding yeast growth modifiers under rapamycin – strain BY4716, OD600, 96 h, primary screen (AID 1091). Further: test concentration not given here. The note with it: S. cerevisiae BY4716 + rapamycin, higher = more signal, called active from +8 up or from −8 down.
Experiment [15] addresses Torsin-1A-interacting protein 2 (Homo sapiens) (UniProt Q8NFQ8). Description: small molecules binding lysate-expressed LULL1 – cell lysate, human LULL1 lysate, 635/667 nm fluorescence, primary screen (AID 1092).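 Further: probe is lysate of COS7 cells overexpressing human LULL1; score merges per-feature 667 nm fluorescence with signal-to-noise.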 As to conditions: small-molecule microarray, hLULL1 lysate binding, 635 nm fluorescence; higher = more signal.
A short description of experiment [16]: optical density change of DRC41 E. coli – strain DRC41, OD650, 24 h, E. coli filamentation project, primary screen (AID 1093).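 Further: MC1000 strain lacking acrAB efflux and sulA so SOS filamentation is blocked; test concentration not given here.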 The note with it: E. coli DRC41 growth, higher = more signal, called active from +8 up or from −8 down.
Experiment [17] can be described thus: probe aLefty2 binding to arrayed compounds – biochemical, biotinylated probe, 635/667 nm fluorescence, primary screen (AID 1094).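 Further: score merges spot fluorescence near 667 nm with spot signal-to-noise ratio.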 As to conditions: small-molecule microarray, higher = more signal.
Experiment [18] has as its system Noggin (protein binding on small-molecule microarray). Briefly: small molecules binding Noggin protein – biochemical, 635/667 nm fluorescence, primary screen (AID 1095).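 Further: score merges 667 nm feature fluorescence with signal to noise over triplicate slides.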 As to conditions: 635 nm fluorescence, higher = more signal.
Experiment [19] concerns the target Neurogenic locus notch homolog protein 3 (Homo sapiens) (UniProt Q9UM47). Briefly: small molecules binding NOTCH3 protein – biochemical, 635/667 nm fluorescence, primary screen (AID 1096). As to conditions: small-molecule microarray, 635 nm fluorescence, higher = more signal.
A short description of experiment [20]: probe aEGFR binding to arrayed compounds – biochemical, biotinylated probe, 635/667 nm fluorescence, primary screen (AID 1097).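 Further: probe is a biotinylated anti-EGFR antibody binding compounds printed on slides; score combines fluorescence near 667 nm and signal to noise of each spot.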 The note with it: small-molecule microarray, higher = more signal.

Calls of active or inactive are those of the source.

Pro-neuregulin-1, membrane-bound isoform (Homo sapiens), sequence (Q02297 whole entry, looked up, the tested form may be a part, canonical isoform): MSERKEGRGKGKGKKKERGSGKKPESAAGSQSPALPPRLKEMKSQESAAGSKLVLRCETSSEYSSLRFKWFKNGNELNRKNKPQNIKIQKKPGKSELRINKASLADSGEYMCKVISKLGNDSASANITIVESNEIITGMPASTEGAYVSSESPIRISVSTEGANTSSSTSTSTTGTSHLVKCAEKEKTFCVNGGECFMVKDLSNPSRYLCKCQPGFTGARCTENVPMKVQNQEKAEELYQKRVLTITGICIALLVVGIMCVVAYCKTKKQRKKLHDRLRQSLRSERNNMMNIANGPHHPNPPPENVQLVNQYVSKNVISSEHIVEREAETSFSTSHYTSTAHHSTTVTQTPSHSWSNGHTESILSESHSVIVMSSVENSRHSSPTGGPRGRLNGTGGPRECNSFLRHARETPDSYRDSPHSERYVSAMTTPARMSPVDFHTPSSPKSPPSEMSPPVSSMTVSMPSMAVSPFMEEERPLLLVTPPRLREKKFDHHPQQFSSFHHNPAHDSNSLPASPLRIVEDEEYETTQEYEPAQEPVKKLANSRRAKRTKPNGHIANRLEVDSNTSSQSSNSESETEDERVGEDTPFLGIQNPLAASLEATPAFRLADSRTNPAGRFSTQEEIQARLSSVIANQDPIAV
Neurogenic locus notch homolog protein 3 (Homo sapiens), sequence (Q9UM47 whole entry, looked up): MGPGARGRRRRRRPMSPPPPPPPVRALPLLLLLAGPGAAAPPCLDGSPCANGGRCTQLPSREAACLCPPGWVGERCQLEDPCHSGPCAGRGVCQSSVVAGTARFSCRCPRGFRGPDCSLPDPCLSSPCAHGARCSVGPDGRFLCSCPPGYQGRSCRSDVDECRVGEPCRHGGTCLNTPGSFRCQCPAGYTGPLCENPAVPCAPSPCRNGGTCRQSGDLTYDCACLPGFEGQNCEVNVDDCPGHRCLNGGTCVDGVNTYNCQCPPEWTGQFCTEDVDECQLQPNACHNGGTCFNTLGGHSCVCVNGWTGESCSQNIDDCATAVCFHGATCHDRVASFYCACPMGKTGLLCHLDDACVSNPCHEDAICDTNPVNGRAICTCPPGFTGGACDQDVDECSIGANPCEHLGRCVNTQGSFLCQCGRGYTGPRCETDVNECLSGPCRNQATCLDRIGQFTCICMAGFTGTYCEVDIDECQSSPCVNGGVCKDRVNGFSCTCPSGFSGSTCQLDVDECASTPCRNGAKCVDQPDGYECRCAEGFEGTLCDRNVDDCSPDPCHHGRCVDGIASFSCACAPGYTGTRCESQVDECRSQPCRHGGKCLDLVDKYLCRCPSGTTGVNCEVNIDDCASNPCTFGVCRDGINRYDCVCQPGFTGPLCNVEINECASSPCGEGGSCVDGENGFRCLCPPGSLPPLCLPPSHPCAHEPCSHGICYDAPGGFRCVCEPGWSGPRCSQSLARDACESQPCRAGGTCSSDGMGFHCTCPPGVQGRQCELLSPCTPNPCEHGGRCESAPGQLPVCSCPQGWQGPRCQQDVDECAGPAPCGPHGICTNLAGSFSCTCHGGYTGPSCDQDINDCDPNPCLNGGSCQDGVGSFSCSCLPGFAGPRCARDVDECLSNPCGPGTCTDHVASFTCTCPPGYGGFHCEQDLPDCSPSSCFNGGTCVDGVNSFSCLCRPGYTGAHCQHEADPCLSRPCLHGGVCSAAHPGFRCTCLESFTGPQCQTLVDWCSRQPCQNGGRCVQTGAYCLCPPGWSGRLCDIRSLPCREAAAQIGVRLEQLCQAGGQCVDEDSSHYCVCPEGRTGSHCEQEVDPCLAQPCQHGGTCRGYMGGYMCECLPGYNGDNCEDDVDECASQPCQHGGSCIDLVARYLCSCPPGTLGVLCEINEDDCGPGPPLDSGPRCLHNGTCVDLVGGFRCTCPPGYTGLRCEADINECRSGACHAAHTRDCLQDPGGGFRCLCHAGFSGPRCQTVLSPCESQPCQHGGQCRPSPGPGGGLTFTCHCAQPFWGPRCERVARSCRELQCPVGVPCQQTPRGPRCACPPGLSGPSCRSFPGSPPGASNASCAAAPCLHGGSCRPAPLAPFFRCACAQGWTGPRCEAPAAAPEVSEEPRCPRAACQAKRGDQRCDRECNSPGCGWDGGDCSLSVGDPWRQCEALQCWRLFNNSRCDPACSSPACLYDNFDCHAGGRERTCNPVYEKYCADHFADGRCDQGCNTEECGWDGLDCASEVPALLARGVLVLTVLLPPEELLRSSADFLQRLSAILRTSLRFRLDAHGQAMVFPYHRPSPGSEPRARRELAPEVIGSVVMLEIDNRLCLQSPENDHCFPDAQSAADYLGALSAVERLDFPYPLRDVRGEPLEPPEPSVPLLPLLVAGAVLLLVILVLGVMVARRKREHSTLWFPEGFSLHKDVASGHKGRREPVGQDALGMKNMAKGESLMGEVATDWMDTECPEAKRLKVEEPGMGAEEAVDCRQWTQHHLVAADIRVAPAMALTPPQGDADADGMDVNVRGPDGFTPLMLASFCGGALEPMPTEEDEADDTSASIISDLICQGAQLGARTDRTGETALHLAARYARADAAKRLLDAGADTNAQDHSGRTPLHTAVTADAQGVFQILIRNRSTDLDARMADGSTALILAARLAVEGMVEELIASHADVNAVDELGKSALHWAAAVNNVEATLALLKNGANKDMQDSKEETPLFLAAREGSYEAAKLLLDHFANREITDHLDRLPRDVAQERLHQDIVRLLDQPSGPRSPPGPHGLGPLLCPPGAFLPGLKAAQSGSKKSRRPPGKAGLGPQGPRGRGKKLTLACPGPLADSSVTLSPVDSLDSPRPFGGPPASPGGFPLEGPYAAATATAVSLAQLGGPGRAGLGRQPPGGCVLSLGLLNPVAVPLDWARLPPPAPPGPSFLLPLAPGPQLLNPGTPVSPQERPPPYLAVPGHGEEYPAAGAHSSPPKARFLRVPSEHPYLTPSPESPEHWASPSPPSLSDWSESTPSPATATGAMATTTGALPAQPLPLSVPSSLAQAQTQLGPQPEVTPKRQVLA
Torsin-1A-interacting protein 2 (Homo sapiens), sequence (Q8NFQ8 whole entry, looked up): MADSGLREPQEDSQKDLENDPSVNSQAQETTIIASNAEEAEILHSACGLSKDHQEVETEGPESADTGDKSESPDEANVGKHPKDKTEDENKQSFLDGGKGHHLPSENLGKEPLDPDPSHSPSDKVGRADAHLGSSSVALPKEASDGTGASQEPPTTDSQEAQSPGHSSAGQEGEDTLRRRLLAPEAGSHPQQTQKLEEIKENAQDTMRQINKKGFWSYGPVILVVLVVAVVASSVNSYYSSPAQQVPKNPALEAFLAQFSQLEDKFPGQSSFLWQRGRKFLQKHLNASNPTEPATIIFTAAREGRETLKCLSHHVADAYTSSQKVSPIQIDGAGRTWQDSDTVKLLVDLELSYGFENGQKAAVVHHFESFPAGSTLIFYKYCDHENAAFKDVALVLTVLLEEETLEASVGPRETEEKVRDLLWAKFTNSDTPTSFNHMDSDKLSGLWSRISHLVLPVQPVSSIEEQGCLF

Take `Cc1ccc(S[C@]2(C(=O)NC3CC3)CC(=O)N(C3CCCCC3)[C@@H]2c2ccc(CO)cc2I)cc1`: the composite z-score is -0.208 in experiment [1]; 0.298 in experiment [2]; -0.0328 in [3]; 0.48 in experiment [4]; 1.03 in experiment [5]; 1.29 in [6]. Besides, the composite z-score in experiment [7] is 1.31; in experiment [9], 0.431; in [10], 0.118; in [11], 1.53; in experiment [15], 2.6; in experiment [17] it was -0.138. Further, the composite z-score in experiment [18] was 0.659; in experiment [19] it was 1.06; in [20], -0.0703. Besides, the z-score in experiment [8] is -4.48 (inactive); in experiment [12], 0.0615 (inactive); in experiment [13], 0.532 (inactive); in [14] it was 1.38 (inactive); in experiment [16], 1.26 (inactive).
For the compound `COCCOC(=O)N1C(=O)[C@@]2(c3cc(C#Cc4ccc(OC)cc4)ccc31)[C@H](C(=O)N1CCN(c3ncccn3)CC1)[C@H]1C(=O)O[C@H](c3ccccc3)[C@H](c3ccccc3)N1[C@@H]2c1ccc(O)cc1`, the composite z-score in experiment [1] is 0.104; in experiment [2], 0.0053; in [3], -0.144; in [4], 0.464; in [5], -0.202; in experiment [6] it was 0.169. Further, the composite z-score in experiment [7] is 0.542; in [9], 0.218; in [10], -0.0994; in experiment [11], 0.344; in [15], 0.78; in experiment [17], -0.247. Moreover, the composite z-score in experiment [18] is 0.587; in [19], 0.213; in experiment [20], -0.0978. For the same compound, the z-score in experiment [8] was -1.3 (inactive); in experiment [12] it was -1.94 (inactive); in experiment [13] it was -0.197 (inactive); in experiment [14], 0.872 (inactive); in experiment [16], 0.313 (inactive).
As for `CO[C@H]1O[C@H](CO)[C@@H](OC(=O)Nc2ccc(Oc3ccccc3)cc2)[C@H](OC(=O)Nc2ccccc2)[C@H]1OC(=O)Nc1ccccc1`, the composite z-score in experiment [1] is 0.096; in experiment [2] it was 0.95; in [3], 0.0732; in [4], 1.16; in [5], 1.48; in experiment [6], 1.3. Further, the composite z-score is 1.39 in experiment [7]; 0.446 in experiment [9]; -0.0346 in [10]; 1.55 in experiment [11]; 3.26 in experiment [15]; 0.286 in experiment [17]. Further, the composite z-score in experiment [18] was 0.7; in experiment [19], 1.13; in experiment [20] it was 0.13. For the same compound, the z-score in [8] is 0.119 (inactive); in experiment [12], 1.48 (inactive); in experiment [13], 0.613 (inactive); in [14], -1.75 (inactive); in experiment [16], 0.939 (inactive).
In the case of `CCOC(=O)[C@H]1C/C=C/C[C@H](C(=O)OCC)C(=O)O[C@H]2[C@@H](OC)O[C@H](CO)[C@@H](OC(=O)Nc3ccc4c(c3)OCO4)[C@@H]2OC1=O`, the composite z-score in experiment [1] was -0.267; in experiment [2], 0.451; in experiment [3], 0.0302; in experiment [4], 0.718; in [5], 0.235; in [6] it was 1.5. The composite z-score in experiment [7] was 1.25; in experiment [9], 0.0008; in experiment [10], -0.212; in experiment [11] it was 0.921; in [15] it was 2.35; in [17] it was -0.0238. Further, the results for the composite z-score in experiment [18], in experiment [19] and in [20] were -0.259, 0.145 and -0.071, respectively. Moreover, the z-score is 0.891 (inactive) in experiment [8]; 1.12 (inactive) in experiment [12]; 0.079 (inactive) in experiment [13]; 6.03 (inactive) in experiment [14]; 1.59 (inactive) in experiment [16].
Turning to `COc1ccc(C(=O)Nc2cccc(CN3C(=O)[C@@]4(O[C@@H](CCn5cc(CCO)nn5)[C@H]([Si](C)(C)c5ccc(OC)cc5)[C@H]4C)c4ccccc43)c2)cc1`, the composite z-score in experiment [1] is -0.115; in experiment [2] it was 0.485; in experiment [3] it was -0.0381; in experiment [4], 0.205; in experiment [5], 1.12; in experiment [6], 1.08. The composite z-score in experiment [7] is 1.11; in experiment [9], 0.407; in [10], -0.0994; in [11] it was 1.55; in [15], 2.06; in experiment [17] it was 0.0361. Further, the results for the composite z-score in experiment [18], in experiment [19] and in [20] were 1.2, 1.11 and 0.0511, respectively. Also, the z-score in [8] is -3.09 (inactive); in experiment [12], 1.65 (inactive); in experiment [13], -14 (active); in experiment [14], 0.984 (inactive); in experiment [16], -1.02 (inactive).
